Laboratory results reported in article PMC4336329 (PLoS ONE, 2015).
The whole screen tested about 310,000 compounds, of which about 14,000 (4.5%) showed an effect of 50% or more. Effects have a minus sign here. Only a selection was taken, and strong results are over-represented in it overall.

What follows are compounds tested against human ether-à-go-go-related gene (hERG) potassium channel (human, UniProt Q12809) (assay: primary screen, population patch clamp on CHO cells stably expressing hERG; higher = less effect of the substance).
human ether-à-go-go-related gene (hERG) potassium channel, sequence (Q12809 whole entry, looked up): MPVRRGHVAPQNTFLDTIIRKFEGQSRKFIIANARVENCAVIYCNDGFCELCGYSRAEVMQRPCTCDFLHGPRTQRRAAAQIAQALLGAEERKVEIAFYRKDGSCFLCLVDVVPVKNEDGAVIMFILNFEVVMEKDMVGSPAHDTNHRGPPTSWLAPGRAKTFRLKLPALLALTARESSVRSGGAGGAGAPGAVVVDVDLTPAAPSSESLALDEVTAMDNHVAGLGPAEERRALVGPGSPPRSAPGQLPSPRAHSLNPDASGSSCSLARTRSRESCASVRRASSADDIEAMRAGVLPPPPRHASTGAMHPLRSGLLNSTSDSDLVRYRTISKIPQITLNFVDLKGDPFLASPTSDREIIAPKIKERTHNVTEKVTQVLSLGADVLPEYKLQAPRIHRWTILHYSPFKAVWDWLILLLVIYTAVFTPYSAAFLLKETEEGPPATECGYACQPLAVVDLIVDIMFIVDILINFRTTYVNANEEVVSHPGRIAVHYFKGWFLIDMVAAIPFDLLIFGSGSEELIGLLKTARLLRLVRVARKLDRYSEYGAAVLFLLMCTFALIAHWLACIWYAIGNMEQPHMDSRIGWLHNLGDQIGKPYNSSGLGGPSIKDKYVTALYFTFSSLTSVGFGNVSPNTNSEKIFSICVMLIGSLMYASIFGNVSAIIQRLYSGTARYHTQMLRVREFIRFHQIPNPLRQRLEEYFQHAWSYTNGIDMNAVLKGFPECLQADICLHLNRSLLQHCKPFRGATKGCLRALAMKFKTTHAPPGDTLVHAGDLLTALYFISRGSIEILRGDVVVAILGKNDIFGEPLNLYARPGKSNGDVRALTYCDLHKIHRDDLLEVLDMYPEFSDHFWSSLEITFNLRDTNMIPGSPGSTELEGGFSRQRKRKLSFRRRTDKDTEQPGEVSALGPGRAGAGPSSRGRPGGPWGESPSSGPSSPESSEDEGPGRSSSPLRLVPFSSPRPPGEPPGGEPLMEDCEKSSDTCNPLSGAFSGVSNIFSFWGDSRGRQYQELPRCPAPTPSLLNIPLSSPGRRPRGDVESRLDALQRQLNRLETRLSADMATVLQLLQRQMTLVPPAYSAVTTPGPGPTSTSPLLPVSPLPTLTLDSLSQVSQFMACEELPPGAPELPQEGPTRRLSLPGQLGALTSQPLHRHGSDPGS
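Note: peak tail current of the secondary pulse compared with the same well before compound.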

Row | SMILES | hERG current change (%, negative = inhibition) at 10uM
1 | O=C(Nc1ccccc1)Nc1nc(-c2ccc(F)c(F)c2)cs1 | 16.3%
2 | Cc1ccc(-c2[nH]nc3c2C(c2ccsc2)C(C#N)=C(N)O3)cc1 (stereo not drawn) | -18.9%
3 | CN(Cc1ccco1)C(=O)C1CCCN(c2ncnc3c2nc2n3CCCCC2)C1 (stereo not drawn) | 5.57%
4 | CCOc1ccccc1NC(=O)c1nnn(CC(=O)Nc2cc(C)cc(C)c2)c1N | 15.7%
5 | O=C(O)CSc1ccnc2cc(Cl)ccc12 | 16.2%
6 | CCN1CCN(C(=O)c2cc3cc([N+](=O)[O-])ccc3oc2=O)CC1 | -14.4%
7 | Br.N=c1n(CC(=O)c2ccc([N+](=O)[O-])cc2)c2ccccc2n1Cc1ccccc1 | -70.1%
8 | O=C(Cc1ccccc1)N/N=C/c1cc2c(cc1Cl)OCO2 | 1.85%
9 | Cn1c(CNc2ccccc2)nc2ccccc21 | 4.27%
10 | Cc1cc(N2CCN(C)CC2)nc2ccc(NC(=S)NCCN3CCc4ccccc4C3)cc12 | -23.7%
11 | O=S(=O)(/N=C(/Nc1cccc2ccccc12)c1ccc(F)cc1)c1ccccc1 | -42.8%
12 | N=C1c2ccccc2CN1c1ccc(S(=O)(=O)N2CCCCC2)cc1 | -62.5%
13 | COc1ccccc1NC(=O)c1cc(-c2ccc(C)o2)nc2ccccc12 | -60.7%
14 | O=C(c1cc2ccccc2oc1=O)N(Cc1ccc2c(c1)OCO2)Cc1ccco1 | -59.3%
15 | COc1cnc(-c2ccccn2)nc1Oc1ccc(Cl)cc1 | -0.157%
16 | O=C(Nc1ccc(Cl)c(Cl)c1)Nc1ccccn1 | 2.95%
17 | Cc1cc(C)cc(NC(=O)C2C3C=CC4(O3)C2C(=O)N(CCCN2CCCCC2)C4C(=O)NC2CCCCC2)c1 (stereo not drawn) | 20.7%
18 | CCn1c(C(C)NC(=O)Cc2ccccc2)nc2ccccc21 (stereo not drawn) | -2.26%
19 | CN(CC1CCN(CCc2cccc(C(F)(F)F)c2)CC1)C(=O)c1ccccc1 | -68.5%
20 | COc1ccc(OCCCCN(C)Cc2ccccc2)cc1.O=C(O)C(=O)O | -45.7%
21 | COc1ccc(CNC(=O)Cn2ncn3cccc3c2=O)cc1 | 3.12%
22 | Cl.O=C(OC1CCN(CCCl)CC1)C(c1ccccc1)c1ccccc1 | 11%
23 | COc1ccc(-n2c(Cc3cccc([N+](=O)[O-])c3)nc3ccccc3c2=O)cc1 | -69.4%

Row | SMILES | hERG current change (%, negative = inhibition) at 10uM
24 | COc1ccc(Cl)cc1NC(=O)C(C)N1CCN(c2ccccn2)CC1 (stereo not drawn) | -18.3%
25 | O=S(=O)(c1ccccc1)c1nc(-c2ccco2)oc1N1CCCCC1 | -37.1%
26 | Cc1ccccc1NC(=O)Cn1nnc2sc3c(c2c1=O)CC(C)(C)OC3 | -35.2%
27 | N#Cc1ccc(OCC(=O)NCC2(N3CCCCC3)CCCCC2)cc1 | -78.2%
28 | COc1cc(CNCc2ccccn2)ccc1OCC(N)=O.Cl | -0.0507%
29 | C=CCSC1=C(C#N)C(c2ccccc2OC)CC(=O)N1 (stereo not drawn) | -2.19%
30 | COc1ccc(C(=O)N2CCN(c3nc(C4CC4)nc4sc(C)c(C)c34)CC2)cc1.Cl | -23.8%
31 | Cc1cc(C)nc(CCNC(=O)c2cc(COc3c(F)cccc3F)on2)n1 | 4.72%
32 | CC(C)CC(=O)Nc1nnc(S(=O)(=O)N2CCCCCC2)s1 | -15%
33 | O=C(NCc1ccc(Cl)s1)C1CCC(=O)N(CCc2cccc(F)c2)C1 (stereo not drawn) | -60.2%
34 | COc1cccc(OCc2ccc(Cl)cc2)c1C#N | 19.6%
35 | Cc1nc(-c2nc(-c3c(C(=O)NNC(=O)c4ccc(Cl)cc4)noc3C)cs2)cs1 | -35.1%
36 | Cn1cnc(S(=O)(=O)NCc2ccccc2)c1 | 2.77%
37 | O=C(NC(=S)Nc1ccc(Br)cn1)c1cncc(Br)c1 | 11.3%
38 | CC1(OC(=O)C2CCCC2)C(=O)C=C2C=C(c3ccsc3)N(Cc3ccc4c(c3)OCO4)C=C2C1=O (stereo not drawn) | -79.6%
39 | O=C(CCNS(=O)(=O)c1ccccc1)OCC(=O)c1ccc(Cl)cc1 | -30%
40 | N#Cc1ccc(C2=CC(=O)C[C@H](c3ccc(Cl)cc3)C2)cc1 | -71.9%
41 | CCCCNCCOCCOc1ccc(C)cc1Br.O=C(O)C(=O)O | -32.1%
42 | O=C(c1cccc(Cl)c1)N1CCN(Cc2ccc3c(c2)OCO3)CC1 | -16.6%
43 | C=CCOC(=O)C1=C[C@H](c2coc3ccccc3c2=O)C[C@H](OCc2ccc(CO)cc2)O1 | -62.3%
44 | O=S(=O)(c1ccccc1)N1CCN(c2nc(-c3cccs3)nc3ccccc23)CC1 | 9.84%
45 | Cc1cccc2nc(CSCc3ccco3)cn12 | -2.01%
46 | CN(CC(=O)Nc1cccc(F)c1)C(=O)CCNC(=O)c1ccco1 | 16.7%

Row | SMILES | hERG current change (%, negative = inhibition) at 10uM
47 | O=C(CSc1c(Cl)cccc1Cl)N1CCC(c2nc3ccccc3s2)CC1 | -0.729%
48 | CC(=O)Nc1sc(C)c(C)c1C(=O)OCC(=O)N(CC(C)C)c1c(N)n(Cc2ccccc2)c(=O)[nH]c1=O | -1.37%
49 | Cl.c1ccc2c(NCC3CCCO3)nc(N3CCOCC3)nc2c1 (stereo not drawn) | -49.5%
50 | COC(=O)c1c(NC(=O)C2CCCCC2)sc2c1CCN(C(C)C)C2.Cl | -16.5%
51 | Cl.OCCN1CCN(CC(O)COc2ccc(-c3ccccc3)cc2)CC1 (stereo not drawn) | -45.9%
52 | NC(=O)Cn1c(=O)n(CCc2ccccc2)c(=O)c2c3c(sc21)CCCC3 | -15%
53 | Cc1ccccc1C(=O)NC(=S)NCCC1=CCCCC1 | 13.4%
54 | O=C(O)C1CC=CCC1C(=O)NC12CC3CC(CC(C3)C1)C2 (stereo not drawn) | 3.51%
55 | O=C(OCC(=O)c1ccc[nH]1)c1ccc(Cl)nc1 | -5.61%
56 | Cl.O=C(O)C1=CCNCC1 | 17.6%
57 | COc1cc(OC)cc(C(=O)NCCNC(=O)c2ccccn2)c1 | 14.3%
58 | Cc1cc(NCCCN2CCOCC2)n2nc(C)c(-c3ccccc3)c2n1 | -14.6%
59 | CC(CC(=O)Nc1ccc(F)cc1F)S(=O)(=O)c1ccc2c(c1)NC(=O)CO2 (stereo not drawn) | -9%
60 | CCc1ccc(CNC(=O)c2ccc(OC3CCN(C(C)=O)CC3)c(OC)c2)nc1 | 8.11%
61 | CC(C)c1ccc(N(CCc2ccccn2)C(=O)C(C)(C)C)cc1 | -5.99%
62 | COC(=O)c1[nH]c(C)c(/C(O)=C2\C(=O)C(=O)N(CCN(C)C)C2c2ccccc2OC)c1C (stereo not drawn) | 15.3%
63 | CCOC(Cn1cc(C)c(=O)[nH]c1=O)OCC | -2.39%
64 | CSc1ccccc1NC(=O)CN(C)C(=O)C1CCN(C(=O)Nc2ccccc2)CC1 | -11.4%
65 | COc1cc(CNCc2ccc(OC)cc2OC)cc(OC)c1.O=C(O)C(=O)O | -29.5%
66 | Cc1ccc(NC(=O)NC(=O)CSc2nnc(-c3ccc(Cl)cc3Cl)n2N)c(C)c1 | -6.38%
67 | Cc1ccc2c(c1)nnn2C1CCN(C(=O)c2ccccc2F)CC1 | -18.1%
68 | CCn1c(SCC(=O)c2cccs2)nnc1-c1ccco1 | -2.68%
69 | CCOC(=O)c1ccc(NC(=O)c2c(C)[nH]c(C(=O)OCC)c2C)cc1 | -6.95%

Row | SMILES | hERG current change (%, negative = inhibition) at 10uM
70 | O=C(CNC(=O)c1ccc(Br)o1)NCc1ccccc1 | 6.66%
71 | CC(Sc1nc(N)cc(=O)[nH]1)C(=O)NC1CCCCC1 (stereo not drawn) | -4%
72 | CCN(CC)CCCNC(=O)c1nn(-c2cccc(OC)c2)c(=O)c2ccccc12 | -70.6%
73 | O=C1CC2(CCN(C(=O)c3cccc([N+](=O)[O-])c3)CC2)Oc2ccccc21 | -75.7%
74 | Cc1ccn2cc(CCNS(=O)(=O)c3ccc4ccccc4c3)nc2c1 | -39.6%
75 | COc1ccccc1NC(=O)Cn1c(C)cc(=O)c2cccc(OC)c21 | -33.3%
76 | Cc1nc2ccc(C(=O)N(C)CC3CCCN(CCc4ccc(Cl)cc4)C3)cc2[nH]1 (stereo not drawn) | -61.2%
77 | Cc1cc(C)cc(OCC(=O)Nc2ccncc2)c1 | -18.9%
78 | CN(Cc1cc2ccccc2[nH]c1=O)C(=O)C1CCCCC1 | -71.6%
79 | N#Cc1cccc(NC(=O)CSc2nnc(C3CC3)n2C2CC2)c1 | -52.4%
80 | O=C(NCCc1csc(-c2cccc(F)c2)n1)c1ccco1 | -4.61%
81 | N#Cc1nc(COc2ccccc2)oc1NCCCn1ccnc1 | -50%
82 | O=C(NCc1ccc(F)cc1)C(c1ccccc1)c1ccccc1 | 4.43%
83 | CCN(CC)CC(O)Cn1c(C)c(-c2ccccc2)c2cc([N+](=O)[O-])ccc21.Cl (stereo not drawn) | -65.3%
84 | COc1cccc(/C=C2/Sc3ccc(C(=O)NCCN4CCCCCC4)cc3NC2=O)c1 | -47.3%
85 | O=C(CSc1nnc(-c2ccc(Cl)cc2)n1-c1ccc(Cl)cc1)N/N=C/c1ccco1 | -41.7%
86 | Cc1cc(OCC(=O)NCC(O)c2ccccc2)c2c3c(c(=O)oc2c1)CCC3 (stereo not drawn) | 16.1%
87 | CC1CCc2c(sc3nc4n(c(=O)c23)CCS4)C1 (stereo not drawn) | -10.3%
88 | Cn1nnnc1SCCNCc1ccccc1OCc1ccccc1 | -9.36%
89 | COc1ccc(N2CCN(C3CCCN(Cc4ccc(F)cc4)C3)CC2)cc1 (stereo not drawn) | -32.8%
90 | COc1ccc(CCNC(=O)C2CCCN(S(C)(=O)=O)C2)cc1OC (stereo not drawn) | 12%
